Compound activity as filed in PubChem.
TbPYK inhibitor – qHTS of Trypanosoma Brucei Inhibitors | actives 0.12% (n = 410,000) | TbPYK enzyme, Kinase-Glo Plus ATP luminescence, 45 min | Potency, µM (highest dose often 76.8 µM), actives largely listed as inhibitors | pyruvate kinase (Trypanosoma brucei), Q57TT1; further: nearly all actives have a fitted effect of over 50% in size
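T. brucei PYK with substrate was exposed to pin-transferred compounds across a concentration series, then started with 130 uM ADP (final). After 45 min at room temperature, Kinase-Glo Plus luminescence was read, normalized and curve-fitted.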
RE007 growth inh – qHTS Assay for Inhibitors of the HIV-1 protein Vpr | actives 0.21% (n = 360,000) | S. pombe RE007 Vpr strain, BacTiter-Glo ATP luminescence, 24 h | AID 651644, 2012 | Potency, µM (doses to about 92.2 µM), actives largely listed as inhibitors; active means well fitted falling curve with a large enough effect; inconclusive means small, poorly fitted or top-dose-only effect; inactive means no such curve, though single readings can be large or run the other way; further: nearly all actives have a fitted effect of over 50% in size
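Fission yeast strain RE007, carrying one chromosomally integrated HIV-1 vpr copy, was seeded at OD 0.01 in PMG+AL medium with 23 nL pinned compound. After 24 h at 30 °C and 99% humidity, viability was read by BacTiter-Glo luminescence.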
Sm TGR inh – qHTS Assay for the Inhibitors of Schistosoma Mansoni Peroxiredoxins; Schistosoma mansoni thioredoxin glutathione reductase (TGR), Q962Y6; purified TGR, DTNB reduction, TNB absorbance 405 nm; Potency, µM (doses to about 114 µM), usual class: inhibitors; actives 3% (n = 360,000); AID 485364, 2010; further: nearly all actives have a fitted effect of over 60% in size
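TGR 20 nM + NADPH 100 uM (dispensed conc.), cpd preinc 15 min RT; start with NADPH (500 uM addition) then DTNB (15 mM addition). Kinetic TNB absorbance, 405 nm filter. Four-parameter Hill fit across titration.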
FMDV antiviral – High Throughput Screening for Foot and Mouth Disease Virus Antivirals; FMDV antiviral cell-based qHTS; Potency, µM (top dose mostly 57.9 µM), actives largely listed as inhibitors; actives 1.2% (n = 410,000); calls by dose curve; tested in HEK293T cells; further: read-out not given here; nearly all actives have a fitted effect of over 45% in size
Hits are given with their value; [ ] = another dose, or the depositor's remark. Hits are enriched below; roughly 3.7% of the tested compounds scored in any of these assays. Unless noted, the call rests on the fitted dose curve; in most records, active means well fitted curve in the direction sought with a large enough effect; inconclusive means small, poorly fitted or top-dose-only effect, or another doubt; inactive means no such curve, though single readings can be large; an effect the other way counts as inactive or inconclusive.

How did Oc1ccc(C2Nc3cccc4cccc(c34)N2)c(O)c1 do in these assays?
TbPYK inhibitor: inactive; RE007 growth inh: inactive; Sm TGR inh: 50µM; FMDV antiviral: inactive

What do the screens show for `Cc1c(C(=O)NCc2cccc(F)c2)sc2ncnc(NCC3CCCO3)c12` (centres undefined)?
FMDV antiviral: inactive

How did O=C(CSc1nc2ccccc2[nH]1)NC1CCCc2ccccc21 (centres undefined) do in these assays?
TbPYK inhibitor: inactive; RE007 growth inh: inactive; Sm TGR inh: inactive; FMDV antiviral: inactive

How did Cn1c(=O)c2c(nc(Oc3ccc(F)cc3)n2Cc2ccc(F)cc2)n(C)c1=O do in these assays?
TbPYK inhibitor: inactive; Sm TGR inh: inactive; FMDV antiviral: inactive

How did CCCCCc1c(-c2cccc(OC)c2)ncn1CCc1ccccc1OC do in these assays?
TbPYK inhibitor: inactive; RE007 growth inh: inactive; FMDV antiviral: 28µM

Results for O=c1cc(CN2CCN(Cc3ccccc3)CC2)c2cc(Cl)ccc2o1 ?
TbPYK inhibitor: inactive; RE007 growth inh: inactive; Sm TGR inh: inactive; FMDV antiviral: inactive

How did O=C(O)c1cccc(Nc2cc(Cl)c3nonc3c2[N+](=O)[O-])c1 do in these assays?
TbPYK inhibitor: inactive; RE007 growth inh: inactive; Sm TGR inh: 0.35µM; FMDV antiviral: inactive

How did COc1cccc(CNC(=O)c2cnn(-c3ncc4c(n3)-c3ccccc3CCC4)c2C)c1OC do in these assays?
FMDV antiviral: inactive

How did O=c1[nH]c(=O)n(CCC2=CCCCC2)c(O)c1/C=N/Nc1cccc2ccccc12 do in these assays?
TbPYK inhibitor: inactive; RE007 growth inh: inactive; Sm TGR inh: 20µM; FMDV antiviral: inconclusive

Results for COC(=O)c1c(C)oc2ccc(N(C(C)=O)S(=O)(=O)c3ccccc3)cc12 ?
TbPYK inhibitor: inactive; RE007 growth inh: inactive; Sm TGR inh: inactive; FMDV antiviral: inactive

What do the screens show for `C/C=C\C=C\C(=O)Nc1cccc(C2=NOC3(C2)C[C@@H](C(N)=O)N(C(=O)C(c2ccccc2)c2ccccc2)C3)c1` (some centres undefined)?
TbPYK inhibitor: inactive; RE007 growth inh: inactive; Sm TGR inh: 1.8µM; FMDV antiviral: inactive

Results for CCOc1ccccc1NC(=O)CSc1nccn1Cc1ccc(F)cc1 ?
TbPYK inhibitor: inactive; Sm TGR inh: inactive; FMDV antiviral: inactive

Results for CC(=O)Nc1cccc2ccc(O)cc12 ?
TbPYK inhibitor: inactive; RE007 growth inh: inactive; FMDV antiviral: inactive

How did C=C1C(=O)[C@]23C[C@H]1CCC2[C@]1(C)C(=O)CC[C@@](C)(C(=O)O)C1C[C@@H]3O (some centres undefined) do in these assays?
TbPYK inhibitor: inactive; RE007 growth inh: inactive; FMDV antiviral: 35µM

What do the screens show for `CC(C)C[C@H](NC(=O)[C@H](CCC(N)=O)NC(=O)[C@H](CCCCN)NC(=O)[C@H](CCC(N)=O)NC(=O)[C@@H](N)CCC(=O)O)C(=O)N[C@@H](CCC(N)=O)C(=O)O`?
FMDV antiviral: inactive[6.7 µM]

What do the screens show for `O=Cc1[nH]c2ccccc2c1N(C(=O)CCl)c1ccccc1`?
TbPYK inhibitor: inactive; RE007 growth inh: inactive; Sm TGR inh: 0.89µM; FMDV antiviral: inconclusive

How did COc1cc(CNCC(C)C)c(Br)cc1OCC(=O)NCc1ccccc1 do in these assays?
TbPYK inhibitor: inactive; RE007 growth inh: inactive; Sm TGR inh: 28µM; FMDV antiviral: inactive

Results for CCCN(C(=O)c1cc2c(Cl)nc3ccccc3c2s1)c1cccc(C)c1 ?
TbPYK inhibitor: inactive; Sm TGR inh: inactive; FMDV antiviral: inconclusive

What do the screens show for `O=C(Nc1ccc(CN2CCOCC2)cc1)c1ccco1`?
TbPYK inhibitor: inactive; RE007 growth inh: inactive; Sm TGR inh: inactive; FMDV antiviral: inactive

How did O=C(NCc1ccccc1Cl)C(=O)NCC(c1cccs1)S(=O)(=O)c1cccs1 (centres undefined) do in these assays?
TbPYK inhibitor: inactive; Sm TGR inh: inconclusive; FMDV antiviral: inactive

What do the screens show for `CC(C)c1nc(SCC(=O)N2CCN(c3ccccc3)CC2)c2c(=O)n(C)c(=O)n(C)c2n1`?
TbPYK inhibitor: inactive; RE007 growth inh: inactive; Sm TGR inh: inactive; FMDV antiviral: 20µM

How did COc1cc(OC)cc(C(=O)OCC(=O)NCc2ccco2)c1 do in these assays?
TbPYK inhibitor: inactive; RE007 growth inh: inactive; Sm TGR inh: inconclusive; FMDV antiviral: inactive

Results for C=CS(=O)(=O)O ?
TbPYK inhibitor: inactive

Results for CCc1ccc(NC(=O)CCc2c(C)n(C)c3cc(-c4ccccc4C)nn3c2=O)cc1 ?
TbPYK inhibitor: inactive; Sm TGR inh: inactive; FMDV antiviral: inactive

Results for CCCCN(C(=O)c1ccc(-c2ccc(Cl)cc2)o1)c1c(N)n(CCCC)c(=O)[nH]c1=O ?
TbPYK inhibitor: inactive; RE007 growth inh: inactive; Sm TGR inh: inactive; FMDV antiviral: inactive

What do the screens show for `COc1cc(/C=C2/SC(=S)NC2=O)ccc1OS(=O)(=O)c1ccc(C)cc1`?
TbPYK inhibitor: inactive; RE007 growth inh: inactive; Sm TGR inh: inactive; FMDV antiviral: 28µM

How did COc1ccc(N2C(=O)NC(=O)/C(=C\c3ccccc3[N+](=O)[O-])C2=O)cc1 do in these assays?
TbPYK inhibitor: inconclusive; RE007 growth inh: inactive; Sm TGR inh: 16µM; FMDV antiviral: inactive

How did COc1cccc(-n2c(SC)nnc2C2CCN(Cc3cccc(OC)c3O)CC2)c1 do in these assays?
FMDV antiviral: inactive

What do the screens show for `CN(Cc1ccco1)C(=O)CN1C(=O)NC(c2ccccc2)(c2ccccc2)C1=O`?
TbPYK inhibitor: inactive; RE007 growth inh: inactive; Sm TGR inh: 35µM; FMDV antiviral: inactive

Results for COc1cc(C(=O)OCC(=O)Nc2ccc(SC(F)F)cc2)cc(OC)c1OC ?
TbPYK inhibitor: inactive; Sm TGR inh: inactive; FMDV antiviral: 35.5µM

Results for S=C(Nc1ccc(N2CCOCC2)cc1)Nc1ccc2snnc2c1 ?
TbPYK inhibitor: inactive; RE007 growth inh: inactive; Sm TGR inh: 35.5µM; FMDV antiviral: inactive

How did CC(C)Oc1ccc(CNC(=O)Cn2c(=O)oc3ccccc32)cc1 do in these assays?
TbPYK inhibitor: inactive; RE007 growth inh: inactive; Sm TGR inh: inactive; FMDV antiviral: inactive

What do the screens show for `Cc1ccc(C(=O)N/C(=C\c2ccc(-c3ccccc3[N+](=O)[O-])o2)C(=O)NCCN(C)C)cc1`?
TbPYK inhibitor: inactive; RE007 growth inh: inactive; Sm TGR inh: 1.4µM; FMDV antiviral: inactive

How did CN(C)S(=O)(=O)c1ccc(C(=O)Nc2ccnn2C2CCCCC2)cc1 do in these assays?
TbPYK inhibitor: inactive; RE007 growth inh: inactive; Sm TGR inh: inactive; FMDV antiviral: 28µM

How did O=C(NCc1nnc2n1CCN(Cc1ccc(C(F)(F)F)cc1)CC2)c1cccc(F)c1 do in these assays?
FMDV antiviral: inactive

How did CCOC(=O)c1ccccc1NC(=O)C1CC(=O)N(C(C)(C)C)C1 (centres undefined) do in these assays?
TbPYK inhibitor: inactive; RE007 growth inh: inactive; Sm TGR inh: inactive; FMDV antiviral: inactive

How did COc1ccc2ccc3c(c2c1)N=C[C@]1(O3)N(C)c2ccccc2C1(C)C do in these assays?
TbPYK inhibitor: inactive; RE007 growth inh: inactive; Sm TGR inh: 28.2µM; FMDV antiviral: inconclusive
